# Publication PMC11006913
# Numbering of substitutions follows the chain as printed.
# What was measured:
# Experiment in all cases: PBM; 200 nM protein, PBS
# Conditions in all cases: dsDNA, one strand shown
# HOXB4 [1] = molecular target: HOXB4 (Homo sapiens, UniProt P17483 148-234)
# VENTX [2] = molecular target: T1, VENTX (Homo sapiens, UniProt O95231 78-163, R121Q)
# T1 sequence: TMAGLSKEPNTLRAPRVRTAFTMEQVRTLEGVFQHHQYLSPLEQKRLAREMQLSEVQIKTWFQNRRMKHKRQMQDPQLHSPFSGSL
# HOXA4 [3] = molecular target: HOXA4 (Homo sapiens, UniProt Q00056 201-287, W262R)
# HOXA4 (Homo sapiens, UniProt Q00056 201-287, W262R), sequence (Q00056 201-287 W262R): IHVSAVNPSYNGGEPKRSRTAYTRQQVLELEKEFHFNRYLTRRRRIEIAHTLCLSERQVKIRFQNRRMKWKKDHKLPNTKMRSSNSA
# ALX4 = ALX4 (Homo sapiens, UniProt Q9H161 200-286)
# ALX4, sequence (Q9H161 200-286): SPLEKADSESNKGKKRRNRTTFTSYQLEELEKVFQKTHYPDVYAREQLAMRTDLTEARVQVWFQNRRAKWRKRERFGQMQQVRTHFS
# PRRX1 [4] = molecular target: PRRX1 (Homo sapiens, UniProt P54821 80-166, F113S)
# PRRX1 (Homo sapiens, UniProt P54821 80-166, F113S), sequence (P54821 80-166 F113S): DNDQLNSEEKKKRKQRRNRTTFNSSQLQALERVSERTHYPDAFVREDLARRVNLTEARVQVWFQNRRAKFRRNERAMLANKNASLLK
# VENTX [5] = molecular target: T2, VENTX (Homo sapiens, UniProt O95231 78-163, Y115F)
# T2 sequence: T1 sequence with Y38F, Q44R
# HOXB6 [6] = molecular target: HOXB6 (Homo sapiens, UniProt P17509 132-218, K202E)
# HOXB6 (Homo sapiens, UniProt P17509 132-218, K202E), sequence (P17509 132-218 K202E): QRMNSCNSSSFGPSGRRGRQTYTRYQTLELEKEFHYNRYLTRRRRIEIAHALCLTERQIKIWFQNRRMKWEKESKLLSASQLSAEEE
# HOXA2 [7] = molecular target: HOXA2 (Homo sapiens, UniProt O43364 129-215, R185T)
# HOXA2 (Homo sapiens, UniProt O43364 129-215, R185T), sequence (O43364 129-215 R185T): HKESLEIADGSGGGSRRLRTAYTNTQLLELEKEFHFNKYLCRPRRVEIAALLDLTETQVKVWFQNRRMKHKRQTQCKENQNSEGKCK
# HOXA4 [8] = molecular target: HOXA4 (Homo sapiens, UniProt Q00056 201-287, R217L)
# HOXA4 (Homo sapiens, UniProt Q00056 201-287, R217L), sequence (Q00056 201-287 R217L): as the sequence (Q00056 201-287 W262R) above, with R17L, R62W counted along it
# HOXB4 [9] = molecular target: HOXB4 (Homo sapiens, UniProt P17483 148-234, V174I)
# HOXB4 (Homo sapiens, UniProt P17483 148-234, V174I), sequence (P17483 148-234 V174I): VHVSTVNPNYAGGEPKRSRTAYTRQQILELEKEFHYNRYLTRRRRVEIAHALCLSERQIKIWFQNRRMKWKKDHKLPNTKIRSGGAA
# PAX4 = molecular target: T3, PAX4 (Homo sapiens, UniProt O43316 9-242, R200Q)
# T3 sequence: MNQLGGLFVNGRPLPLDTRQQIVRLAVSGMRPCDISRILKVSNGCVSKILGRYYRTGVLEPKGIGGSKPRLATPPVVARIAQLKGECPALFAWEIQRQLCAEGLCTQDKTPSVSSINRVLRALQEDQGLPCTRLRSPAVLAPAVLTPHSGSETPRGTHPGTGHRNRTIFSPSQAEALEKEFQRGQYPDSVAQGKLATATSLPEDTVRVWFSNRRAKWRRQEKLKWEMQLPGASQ
# HOXA2 [10] = molecular target: HOXA2 (Homo sapiens, UniProt O43364 129-215, R185K)
# HOXA2 (Homo sapiens, UniProt O43364 129-215, R185K), sequence (O43364 129-215 R185K): as the sequence (O43364 129-215 R185T) above, with T57K counted along it
# HOXA4 [11] = molecular target: HOXA4 (Homo sapiens, UniProt Q00056 201-287)
# HOXA4 (Homo sapiens, UniProt Q00056 201-287), sequence (Q00056 201-287): as the sequence (Q00056 201-287 W262R) above, with R62W counted along it
# MSX2 [12] = molecular target: MSX2 (Homo sapiens, UniProt P35548 130-214)
# MSX2 (Homo sapiens, UniProt P35548 130-214), sequence (P35548 130-214): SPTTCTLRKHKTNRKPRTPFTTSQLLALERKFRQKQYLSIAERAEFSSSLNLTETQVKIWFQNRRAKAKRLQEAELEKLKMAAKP
# MSX2 [13] = molecular target: MSX2 (Homo sapiens, UniProt P35548 130-214, F161Y)
# MSX2 (Homo sapiens, UniProt P35548 130-214, F161Y), sequence (P35548 130-214 F161Y): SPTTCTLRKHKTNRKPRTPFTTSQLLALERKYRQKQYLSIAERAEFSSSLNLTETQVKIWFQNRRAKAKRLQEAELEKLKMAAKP
# VAX1 [14] = molecular target: VAX1 (Homo sapiens, UniProt Q5SQQ9 86-172, T142I)
# VAX1 (Homo sapiens, UniProt Q5SQQ9 86-172, T142I), sequence (Q5SQQ9 86-172 T142I): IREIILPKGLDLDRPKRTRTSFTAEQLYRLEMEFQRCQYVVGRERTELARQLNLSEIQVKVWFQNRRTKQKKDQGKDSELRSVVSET
# HOXA4 [15] = molecular target: HOXA4 (Homo sapiens, UniProt Q00056 201-287, W262F)
# HOXA4 (Homo sapiens, UniProt Q00056 201-287, W262F), sequence (Q00056 201-287 W262F): as the sequence (Q00056 201-287 W262R) above, with R62F counted along it
# PRRX1 [16] = molecular target: PRRX1 (Homo sapiens, UniProt P54821 80-166)
# PRRX1 (Homo sapiens, UniProt P54821 80-166), sequence (P54821 80-166): as the sequence (P54821 80-166 F113S) above, with S34F counted along it
# VAX1 [17] = molecular target: VAX1 (Homo sapiens, UniProt Q5SQQ9 86-172, K157R)
# VAX1 (Homo sapiens, UniProt Q5SQQ9 86-172, K157R), sequence (Q5SQQ9 86-172 K157R): as the sequence (Q5SQQ9 86-172 T142I) above, with I57T, K72R counted along it
# HOXB6 [18] = molecular target: HOXB6 (Homo sapiens, UniProt P17509 132-218)
# HOXB6 (Homo sapiens, UniProt P17509 132-218), sequence (P17509 132-218): as the sequence (P17509 132-218 K202E) above, with E71K counted along it
# HOXB4 (Homo sapiens, UniProt P17483 148-234), sequence (P17483 148-234): as the sequence (P17483 148-234 V174I) above, with I27V counted along it
Sequence,binding signal (HOXB4 [1]),binding signal (VENTX [2]),binding signal (HOXA4 [3]),binding signal (ALX4),binding signal (PRRX1 [4]),binding signal (VENTX [5]),binding signal (HOXB6 [6]),binding signal (HOXA2 [7]),binding signal (HOXA4 [8]),binding signal (HOXB4 [9]),binding signal (PAX4),binding signal (HOXA2 [10]),binding signal (HOXA4 [11]),binding signal (MSX2 [12]),binding signal (MSX2 [13]),binding signal (VAX1 [14]),binding signal (HOXA4 [15]),binding signal (PRRX1 [16]),binding signal (VAX1 [17]),binding signal (HOXB6 [18])
TAATTAGA,"13.5 upbm affinity estimate (log intensity, higher = more binding, comparable within an allelic series)","12.5 upbm affinity estimate (log intensity, higher = more binding, comparable within an allelic series)","10.8 upbm affinity estimate (log intensity, higher = more binding, comparable within an allelic series)","14.5 upbm affinity estimate (log intensity, higher = more binding, comparable within an allelic series)","11.9 upbm affinity estimate (log intensity, higher = more binding, comparable within an allelic series)","12.4 upbm affinity estimate (log intensity, higher = more binding, comparable within an allelic series)","10 upbm affinity estimate (log intensity, higher = more binding, comparable within an allelic series)","13.9 upbm affinity estimate (log intensity, higher = more binding, comparable within an allelic series)","12.5 upbm affinity estimate (log intensity, higher = more binding, comparable within an allelic series)","14.2 upbm affinity estimate (log intensity, higher = more binding, comparable within an allelic series)","12.7 upbm affinity estimate (log intensity, higher = more binding, comparable within an allelic series)","13.9 upbm affinity estimate (log intensity, higher = more binding, comparable within an allelic series)","14.1 upbm affinity estimate (log intensity, higher = more binding, comparable within an allelic series)","14.1 upbm affinity estimate (log intensity, higher = more binding, comparable within an allelic series)","13.7 upbm affinity estimate (log intensity, higher = more binding, comparable within an allelic series)","13.7 upbm affinity estimate (log intensity, higher = more binding, comparable within an allelic series)","12.1 upbm affinity estimate (log intensity, higher = more binding, comparable within an allelic series)","13.6 upbm affinity estimate (log intensity, higher = more binding, comparable within an allelic series)","13.9 upbm affinity estimate (log intensity, higher = more binding, comparable within an allelic series)","12 upbm affinity estimate (log intensity, higher = more binding, comparable within an allelic series)"
TAATTGCA,,"11.8 upbm affinity estimate (log intensity, higher = more binding, comparable within an allelic series)",,,,"11.6 upbm affinity estimate (log intensity, higher = more binding, comparable within an allelic series)","10 upbm affinity estimate (log intensity, higher = more binding, comparable within an allelic series)","12.7 upbm affinity estimate (log intensity, higher = more binding, comparable within an allelic series)","11.9 upbm affinity estimate (log intensity, higher = more binding, comparable within an allelic series)",,,"13.4 upbm affinity estimate (log intensity, higher = more binding, comparable within an allelic series)",,"13.9 upbm affinity estimate (log intensity, higher = more binding, comparable within an allelic series)","13.6 upbm affinity estimate (log intensity, higher = more binding, comparable within an allelic series)","12.5 upbm affinity estimate (log intensity, higher = more binding, comparable within an allelic series)",,,"12.4 upbm affinity estimate (log intensity, higher = more binding, comparable within an allelic series)","12.1 upbm affinity estimate (log intensity, higher = more binding, comparable within an allelic series)"
CCAATTAA,"13 upbm affinity estimate (log intensity, higher = more binding, comparable within an allelic series)","12.2 upbm affinity estimate (log intensity, higher = more binding, comparable within an allelic series)","10.6 upbm affinity estimate (log intensity, higher = more binding, comparable within an allelic series)","14.3 upbm affinity estimate (log intensity, higher = more binding, comparable within an allelic series)","11.6 upbm affinity estimate (log intensity, higher = more binding, comparable within an allelic series)","11.8 upbm affinity estimate (log intensity, higher = more binding, comparable within an allelic series)","10 upbm affinity estimate (log intensity, higher = more binding, comparable within an allelic series)","12.9 upbm affinity estimate (log intensity, higher = more binding, comparable within an allelic series)","12 upbm affinity estimate (log intensity, higher = more binding, comparable within an allelic series)","13.7 upbm affinity estimate (log intensity, higher = more binding, comparable within an allelic series)","12.4 upbm affinity estimate (log intensity, higher = more binding, comparable within an allelic series)","13.1 upbm affinity estimate (log intensity, higher = more binding, comparable within an allelic series)","13.6 upbm affinity estimate (log intensity, higher = more binding, comparable within an allelic series)","14.2 upbm affinity estimate (log intensity, higher = more binding, comparable within an allelic series)","13.8 upbm affinity estimate (log intensity, higher = more binding, comparable within an allelic series)","12.7 upbm affinity estimate (log intensity, higher = more binding, comparable within an allelic series)","11.3 upbm affinity estimate (log intensity, higher = more binding, comparable within an allelic series)","13.6 upbm affinity estimate (log intensity, higher = more binding, comparable within an allelic series)","13 upbm affinity estimate (log intensity, higher = more binding, comparable within an allelic series)","11.9 upbm affinity estimate (log intensity, higher = more binding, comparable within an allelic series)"
CCTAATTA,"13.5 upbm affinity estimate (log intensity, higher = more binding, comparable within an allelic series)","12.6 upbm affinity estimate (log intensity, higher = more binding, comparable within an allelic series)","10.7 upbm affinity estimate (log intensity, higher = more binding, comparable within an allelic series)","14.5 upbm affinity estimate (log intensity, higher = more binding, comparable within an allelic series)","11.6 upbm affinity estimate (log intensity, higher = more binding, comparable within an allelic series)","12.4 upbm affinity estimate (log intensity, higher = more binding, comparable within an allelic series)","10 upbm affinity estimate (log intensity, higher = more binding, comparable within an allelic series)","14 upbm affinity estimate (log intensity, higher = more binding, comparable within an allelic series)","12.6 upbm affinity estimate (log intensity, higher = more binding, comparable within an allelic series)","14.2 upbm affinity estimate (log intensity, higher = more binding, comparable within an allelic series)","12.5 upbm affinity estimate (log intensity, higher = more binding, comparable within an allelic series)","13.8 upbm affinity estimate (log intensity, higher = more binding, comparable within an allelic series)","14.2 upbm affinity estimate (log intensity, higher = more binding, comparable within an allelic series)","14.1 upbm affinity estimate (log intensity, higher = more binding, comparable within an allelic series)","13.7 upbm affinity estimate (log intensity, higher = more binding, comparable within an allelic series)","13.9 upbm affinity estimate (log intensity, higher = more binding, comparable within an allelic series)","12.3 upbm affinity estimate (log intensity, higher = more binding, comparable within an allelic series)","13.6 upbm affinity estimate (log intensity, higher = more binding, comparable within an allelic series)","14.1 upbm affinity estimate (log intensity, higher = more binding, comparable within an allelic series)","12.1 upbm affinity estimate (log intensity, higher = more binding, comparable within an allelic series)"
CAATTATG,"13 upbm affinity estimate (log intensity, higher = more binding, comparable within an allelic series)",,,"13.8 upbm affinity estimate (log intensity, higher = more binding, comparable within an allelic series)","11.3 upbm affinity estimate (log intensity, higher = more binding, comparable within an allelic series)",,"9.97 upbm affinity estimate (log intensity, higher = more binding, comparable within an allelic series)","12.5 upbm affinity estimate (log intensity, higher = more binding, comparable within an allelic series)",,"13.6 upbm affinity estimate (log intensity, higher = more binding, comparable within an allelic series)",,,,"13.9 upbm affinity estimate (log intensity, higher = more binding, comparable within an allelic series)","13.5 upbm affinity estimate (log intensity, higher = more binding, comparable within an allelic series)",,,"13.5 upbm affinity estimate (log intensity, higher = more binding, comparable within an allelic series)",,"11.7 upbm affinity estimate (log intensity, higher = more binding, comparable within an allelic series)"
CCAGGTCC,"7.71 upbm affinity estimate (log intensity, higher = more binding, comparable within an allelic series)","7.92 upbm affinity estimate (log intensity, higher = more binding, comparable within an allelic series)",,,,"7.95 upbm affinity estimate (log intensity, higher = more binding, comparable within an allelic series)",,"7.34 upbm affinity estimate (log intensity, higher = more binding, comparable within an allelic series)",,"7.79 upbm affinity estimate (log intensity, higher = more binding, comparable within an allelic series)",,"10.3 upbm affinity estimate (log intensity, higher = more binding, comparable within an allelic series)",,,,,,,,
